High-throughput results: PubChem, National Center for Advancing Translational Sciences (NCATS)
Shown are actives, neighbours in structure and some others; about 19% of the full set was active somewhere.
TDP1 cell noCPT: qHTS for Inhibitors of human tyrosyl-DNA phosphodiesterase 1 (TDP1): qHTS in cells in absence of CPT; DT40 Tdp1-/- hTDP1 cells, no CPT, ATP luminescence, 48 h; Potency, µM (titrated, usually from 46.2 µM), hits mostly inhibitors; 420,000 tested, 15% active; AID 686978, 2013; also: nearly all actives have a fitted effect of over 55% in size
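Cells were dispensed at 400 per well, compounds added by pin tool, plates incubated ≥48 hr at 37 °C, then CellTiter-Glo added for 30 min at room temperature before luminescence reading. Line: DT40 Tdp1-/- complemented with hTDP1; camptothecin omitted.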
TDP1 cell CPT: growth inhibition of DT40 Tdp1-/-;hTDP1 cells with camptothecin (screen for TDP1 inhibitors). Potency, µM (highest dose often 46.2 µM), hits mostly inhibitors. AID 686979. 420,000 tested, 12% active. chicken DT40 Tdp1-/-;hTDP1 cells + 20 nM CPT, ATP luminescence, 48 h; also: nearly all actives have a fitted effect of over 55% in size
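Cell growth measured by CellTiter-Glo luminescence after a minimum 48 h, 37 C compound exposure with 20 nM CPT in Tdp1-knockout DT40 cells stably expressing hTDP1, seeded 400/well; qHTS titration format.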
HT1080 IDH1KD tx: kills HT-1080 cells with IDH1 knockdown | 360,000 tested, 2% active | HT-1080 IDH1 knockdown viability, ATP luminescence, 48 h | Potency, µM (titrated, usually from 46.1 µM), hits mostly cytotoxic
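% activity derives from luminescence (CellTiter-Glo), normalised to DMSO and no-cell wells. HT-1080-IDH1KD cells, 750/well, had 48 h compound exposure at 37 °C.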
IL-1B inflam inh: inhibitors of inflammasome signaling (IL-1 beta secretion); THP-1 LPS/ATP IL-1B secretion, AlphaLISA, 16 h; hits give low values; activity change, % at 57.5 µM; 360,000 tested, 4.7% active; in the data active = activity change below about -50%; inconclusive = mostly about -30% to -49%
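Secreted IL-1B measured by AlphaLISA bead assay after 16 h compound exposure of THP-1 cells; compounds (final up to 57.5 uM) added 1 h before LPS (250 ng/mL) and ATP (1.25 mM) stimulation; lower signal means less secretion.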
HT1080-NT tox: kills 2HG-producing HT-1080-NT fibrosarcoma cells; HT-1080-NT fibrosarcoma viability, CellTiter-Glo ATP luminescence, 48 h; Potency, µM (doses to about 46.1 µM), most hits filed as cytotoxic; 360,000 tested, 1.6% active;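 also: NT is the 2HG producing partner of a matched IDH1 knockdown line; nearly all actives have a fitted effect of over 55% in size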
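Viability of the 2HG-overproducing fibrosarcoma line after 48 hours of compound exposure at 37 degrees C was determined by luminescence with CellTiter-Glo, and concentration-effect curves were then fitted and categorized.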
Numbers stand for hits; i = inactive; ? = inconclusive; nt = no result shown; ! = not confirmed by another sample; [ ] = remark or other dose. Unless noted, calls follow the shape of the dose curve; as a rule, active = well fitted curve in the direction sought with a large enough effect; inconclusive = small, poorly fitted or top-dose-only effect, or another doubt; inactive = no such curve, though single readings can be large; an effect the other way counts as inactive or inconclusive.

SMILES	TDP1 cell noCPT	TDP1 cell CPT	HT1080 IDH1KD tx	IL-1B inflam inh	HT1080-NT tox
CCOC(=O)c1c(NC(=O)Cc2ccccc2)sc2c1CCN(CC)C2	?	?	i	?	i
NCCSc1c(-c2ccccc2)[nH]c2ccccc12	21µM	?	i	i	i
Cc1ccc(C)c(OCCCCCn2ccnc2)c1	?	?	?	i	?
CCOc1cc(-c2c(C#N)c(N)nc3c2CCCC3C)ccc1O (configuration not stated)	?	9.2µM	?	i	?
COC(=O)c1ccc(-n2nnnc2SCc2ccccc2OC)cc1	?	i	i	i	i
C[C@@]12C(=O)N(c3ccc(F)cc3)C(=O)N1[C@@H]1c3ccccc3OC[C@@H]1[C@H]2c1ccccc1	?	?	i	i	i
COc1ccccc1N1CCN(C(=O)CCC(=O)N2CCN(c3ccccc3OC)CC2)CC1	?	i	i	i	i
CC(C)CCCC(C)CCCC(C)CCCCC(C)CCCC(C)CCCC(C)C (configuration not stated)	i	i	nt	nt	nt
CCc1ccc(S(=O)(=O)Nc2cccc(-c3ccc(OC)nn3)c2)s1	9.2µM	12µM	nt	nt	nt
CC1(C)CC(=O)C=C(c2ccc(-c3cnc4ccccc4c3)cc2)C1=O	23µM	?	i	i	i
CCCc1n[nH]c2c1/C(=N\O)CCC2	i	i	i	i	i
NC(=O)NOCc1cccc(Cl)c1	i	i	i	i	i
CCOc1ccc(N(CC(=O)NC(C(C)C)C(C)C)S(=O)(=O)c2ccc(OC)c(OC)c2)cc1	23.1µM	?	i	i	i
CCOC(=O)c1c(C)[nH]c(C(=O)COC(=O)/C=C/c2ccc(OC(F)F)cc2)c1C	i	i	i	i	i
Cc1cc(C)nc(N2C(=O)CC(C(=O)O)NC2=NCCc2c[nH]c3ccccc23)n1 (configuration not stated)	i	i	i	i	i
O=C(C[C@H]1C[C@H](C(=O)N2CCOCC2)[C@@]2(CCC3CCCC3)c3[nH]c4cc(-c5ccco5)ccc4c3CCN2C1=O)NCC12CC3CC(CC(C3)C1)C2	?	15µM	i	?	i
Cc1cc2c(cn1)C(CCC#N)(CCC#N)c1ccccc1-2	i	i	i	i	i
COCc1[nH]nc2c1C(c1ccccc1F)C(C#N)=C(N)O2 (configuration not stated)	i	i	i	?	i
CCCCn1c(Nc2ccccc2)nc2ccccc21	i	i	i	i	i
CCCc1nc2c(s1)CCc1onc(-c3cccc([N+](=O)[O-])c3)c1-2	i	i	i	i	i
CC(C)c1nc2ccc(C(=O)Nc3ccccc3F)cc2o1	5.8µM	7.31µM	nt	nt	nt
C/C(=N/NC(=O)c1ccco1)c1ccc(Br)s1	i	i	i	i	i
O=C(c1cccc(Cn2cccn2)c1)N1CCC(n2c(C3CCCO3)nc3cc(C(F)(F)F)ccc32)CC1 (configuration not stated)	i	i[9.04 µM]	nt	nt	nt
Cc1cc(C(=O)Nc2cccc(NC(=O)c3ccco3)c2)ccc1[N+](=O)[O-]	?	?	i	-79	i
Cc1cccc(C)c1NC(=O)Cn1nnc(C(=O)NCc2ccc(F)cc2)c1N	i	i	nt	nt	nt
SMILES	TDP1 cell noCPT	TDP1 cell CPT	HT1080 IDH1KD tx	IL-1B inflam inh	HT1080-NT tox
Cc1noc(C)c1NC(=O)Nc1cccc2c1O[C@H](CN(C)S(=O)(=O)c1cccs1)[C@@H](C)CN([C@H](C)CO)C2=O	i	i	i	i	i
N#C/C(=C\c1c[nH]c2ccc(Br)cc12)c1ccccn1	21µM	?	?	-84	26µM
O=C(Nc1ccc2oc(-c3ccc(Br)cc3)nc2c1)c1cc2ccccc2o1	10µM	?	nt	nt	nt
Cc1ccccc1CN1C(=O)c2ccccc2Sc2ccc(C(=O)O)cc21	i	i	i	i	i
CCC(NC(=O)c1ccccc1NC(=O)c1ccco1)C(=O)NNC(=O)c1ccc(OC)cc1 (configuration not stated)	i	i	?	-120	i
Cc1cccc(OCc2nc3ccccc3n2C)c1	?	?	i	i	i
Cc1cccc(C)c1NC(=O)C1C(c2ccc3c(c2)OCO3)=Nc2ccccc2N1C(=O)c1cccc2ccccc12 (configuration not stated)	7.3µM	6.5µM	i	i	i
CN(N=O)C(=O)N[C@H]1C(O)C(O)C(CO)O[C@@H]1O (some centres not stated)	i	i	nt	nt	nt
COc1cc(NC(=O)C(Cc2ccccc2)NS(=O)(=O)c2cccs2)cc(OC)c1 (configuration not stated)	i	23.1µM	nt	nt	nt
CCCn1c(-c2cccs2)nc2nc3ccccc3nc21	16µM	18µM	i	i	i
CC(=O)C1=CCC(c2ccco2)N(S(=O)(=O)c2ccc(C)cc2)C1 (configuration not stated)	?	?	i	i	i
C=C1CCC(C2CC(=O)OC2=O)C(=O)CCC2C1CC2(C)C (configuration not stated)	i	i	nt	nt	nt
O=C(NCc1cccc(Cl)c1)C1Cc2c(-c3cccc(F)c3)ccnc2O1 (configuration not stated)	26µM	21µM	?	i	?
CCN(CC1COc2ccccc2O1)C(=S)NC1CC2CCC1C2 (configuration not stated)	i	i	i	i	i
Cc1ccc(S(=O)(=O)c2cc3c(=O)n4ccccc4nc3n(CCCN3CCOCC3)c2=N)cc1C	i	?	i	-72.3	i
CC1CNCCN1S(=O)(=O)c1cccc2cnccc12 (configuration not stated)	14.6µM!	?	?	-91.3!	?
CC(C)(C)[C@H]1COC(=O)[C@@H](NC(=O)OCC2c3ccccc3-c3ccccc32)C/C=C\C[C@@H](CC(=O)N[C@@H](CO)Cc2ccccc2)C(=O)N1	6.51µM	9.2µM	i	i	i
Cc1ccc([C@H]2C[C@H](O)[C@@H](n3cc(COC(=O)c4ccccc4)nn3)CN2Cc2cccs2)cc1	23µM	21µM	?	?	?
COc1ccc(C2CC(c3ccccc3)=NN2C(=O)c2ccc(F)cc2)cc1 (configuration not stated)	29µM	?	i	-64	i
O=C(COC(=O)COc1ccccc1)NC12CC3CC(CC(C3)C1)C2	i	i	i	i	i
Cc1cc(C)n(CCCC(=O)O)n1	i	i	i	-67.2	i
CCOc1ccccc1N(C(=O)c1snc(C(N)=O)c1N)C(C(=O)NCCC(C)C)c1ccco1 (configuration not stated)	21µM	?	i	i	i
O=C(COc1ccccc1C(=O)Nc1ccccc1)Nc1ccccc1F	16µM	?	nt	nt	nt
Cc1ccc(CN2CCC(NC(=O)c3ccccc3)CC2)cc1	18µM	?	i	i	i
CC(=O)O[C@H]1CC[C@@]2(C)C(CCC3C2CC[C@]2(C)OC(=O)CCC32)C1 (some centres not stated)	i	i	i	i	i
